Where “and” joins values, the source holds several entries; their conditions need not be identical. Identical values can stand only once. In all, about 5,500 compounds went through this assay and about 2,000 (36%) were called active. Another 18% or so got no clear call; they are omitted. Rule as the data show it: active = normalized growth mostly below about 0.91 (no sharp cut-off); inconclusive = no clear call, values can overlap the other calls; inactive = mostly above about 0.92. The list shows a part of the results.
Assay: chemical genetic growth profiling, strain panel (AID 1159580);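 also: tested at 20 µM; growth read once vehicle control cultures reached saturation at 30 °C; 1 = growth at the plate median or of vehicle wells; lower values mean less growth of the strain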
Details: growth OD

Measured: normalized growth

O=c1n(CCCN2CCN(c3cccc(Cl)c3)CC2)nc2ccccn12
inactive: S. cerevisiae deletion strains, locus YJR066W, strain TOR1, hits give low values 0.943 | S. cerevisiae deletion strains, locus YJR075W, strain HOC1, hits give low values 0.94 and 0.981 | S. cerevisiae deletion strains, locus YKL009W, strain mrt4, hits give low values 0.967 | S. cerevisiae deletion strains, locus YKL068W, hits give low values 0.989 | S. cerevisiae deletion strains, locus YKL085W, strain MDH1 (second series), hits give low values 0.992 | S. cerevisiae deletion strains, locus YKL085W, strain MDH1, hits give low values 0.992 | S. cerevisiae deletion strains, locus YKL160W, strain elf1, hits give low values 0.986 | S. cerevisiae deletion strains, locus YKL190W, strain CNB1, hits give low values 0.986 | S. cerevisiae deletion strains, locus YKR001C, strain vps1, hits give low values 0.972 | S. cerevisiae deletion strains, locus YKR026C, strain gcn3, hits give low values 0.984 | S. cerevisiae deletion strains, locus YKR091W, strain srl3, hits give low values 0.993 | S. cerevisiae deletion strains, locus YLL001W, strain dnm1, hits give low values 0.986 | S. cerevisiae deletion strains, locus YLL026W, hits give low values 0.986 | S. cerevisiae deletion strains, locus YLL041C, strain sdh2, hits give low values 0.994 | S. cerevisiae deletion strains, locus YLR027C, strain aat2, hits give low values 0.979 | S. cerevisiae deletion strains, locus YLR039C, strain RIC1, hits give low values 0.975 | S. cerevisiae deletion strains, locus YLR058C, strain SHM2, hits give low values 0.964 | S. cerevisiae deletion strains, locus YLR102C, strain apc9, hits give low values 0.993 | S. cerevisiae deletion strains, locus YLR113W, strain HOG1, hits give low values 1 | S. cerevisiae deletion strains, locus YLR221C, strain rsa3, hits give low values 0.985 | S. cerevisiae deletion strains, locus YLR258W, strain gsy2, hits give low values 0.99 | S. cerevisiae deletion strains, locus YLR262C, strain YPT6 (second series), hits give low values 0.965 | S. cerevisiae deletion strains, locus YLR262C, strain YPT6, hits give low values 0.948 | S. cerevisiae deletion strains, locus YLR268W, strain sec22, hits give low values 0.98 | S. cerevisiae deletion strains, locus YLR320W, strain mms22, hits give low values 0.966 | S. cerevisiae deletion strains, locus YLR330W, strain CHS5, hits give low values 0.989 | S. cerevisiae deletion strains, locus YLR342W, strain FKS1 (second series), hits give low values 1.04 | S. cerevisiae deletion strains, locus YLR342W, strain FKS1, hits give low values 0.983 | S. cerevisiae deletion strains, locus YLR357W, strain rsc2, hits give low values 0.932 | S. cerevisiae deletion strains, locus YLR370C, strain arc18, hits give low values 0.982 | S. cerevisiae deletion strains, locus YLR371W, strain rom2, hits give low values 0.994 | S. cerevisiae deletion strains, locus YLR384C, strain iki3, hits give low values 0.983 | S. cerevisiae deletion strains, locus YLR418C, strain cdc73, hits give low values 1 | S. cerevisiae deletion strains, locus YML016C, strain PPZ1, hits give low values 0.98 | S. cerevisiae deletion strains, locus YML032C, strain rad52, hits give low values 0.979 | S. cerevisiae deletion strains, locus YML120C, strain ndi1, hits give low values 0.977 | S. cerevisiae deletion strains, locus YML124C, strain tub3, hits give low values 0.989 | S. cerevisiae deletion strains, locus YMR058W, strain fet3, hits give low values 0.976 | S. cerevisiae deletion strains, locus YMR078C, strain ctf18, hits give low values 0.995 | S. cerevisiae deletion strains, locus YMR125W, strain sto1, hits give low values 0.969 | S. cerevisiae deletion strains, locus YMR129W, hits give low values 0.984 | S. cerevisiae deletion strains, locus YMR205C, strain PFK2, hits give low values 0.964 | S. cerevisiae deletion strains, locus YMR223W, strain ubp8, hits give low values 1.01 | S. cerevisiae deletion strains, locus YMR231W, strain pep5, hits give low values 0.989 | S. cerevisiae deletion strains, locus YMR263W, strain SAP30, hits give low values 0.983 | S. cerevisiae deletion strains, locus YMR307W, strain GAS1, hits give low values 1.08 and 1.01 | S. cerevisiae deletion strains, locus YNL067W, strain RPL9B, hits give low values 0.969 | S. cerevisiae deletion strains, locus YNL071W, strain lat1, hits give low values 0.963 | S. cerevisiae deletion strains, locus YNL153C, strain GIM3, hits give low values 0.945 | S. cerevisiae deletion strains, locus YNL175C, strain NOP13, hits give low values 0.999 | S. cerevisiae deletion strains, locus YNL183C, strain NPR1, hits give low values 0.943 | S. cerevisiae deletion strains, locus YNL197C, strain WHI3, hits give low values 1 | S. cerevisiae deletion strains, locus YNL209W, strain ssb2, hits give low values 0.989 | S. cerevisiae deletion strains, locus YNL224C, strain SQS1, hits give low values 0.998 | S. cerevisiae deletion strains, locus YNL233W, strain BNI4, hits give low values 0.956 | S. cerevisiae deletion strains, locus YNL248C, strain rpa49, hits give low values 0.976 | S. cerevisiae deletion strains, locus YNL250W, strain rad50, hits give low values 0.973 | S. cerevisiae deletion strains, locus YNL271C, strain bni1, hits give low values 0.986 | S. cerevisiae deletion strains, locus YNL298W, strain CLA4, hits give low values 0.999 | S. cerevisiae deletion strains, locus YNL307C, strain MCK1, hits give low values 0.993 | S. cerevisiae deletion strains, locus YNL322C, strain KRE1 (second series), hits give low values 0.964 | S. cerevisiae deletion strains, locus YNL322C, strain KRE1, hits give low values 0.997 | S. cerevisiae deletion strains, locus YNR049C, strain mso1, hits give low values 0.979 | S. cerevisiae deletion strains, locus YNR052C, strain pop2, hits give low values 0.992 | S. cerevisiae deletion strains, locus YOL006C, strain TOP1, hits give low values 0.781 | S. cerevisiae deletion strains, locus YOL012C, strain htz1 1.02 | S. cerevisiae deletion strains, locus YOL147C, strain pex11, hits give low values 0.992 | S. cerevisiae deletion strains, locus YOR001W, strain rrp6, hits give low values 0.991 | S. cerevisiae deletion strains, locus YOR061W, strain CKA2, hits give low values 0.965 | S. cerevisiae deletion strains, locus YOR069W, strain VPS5, hits give low values 0.987 | S. cerevisiae deletion strains, locus YOR070C, strain gyp1, hits give low values 0.974 | S. cerevisiae deletion strains, locus YOR080W, strain dia2, hits give low values 0.975 | S. cerevisiae deletion strains, locus YOR083W, strain WHI5 (second series), hits give low values 1.02 | S. cerevisiae deletion strains, locus YOR083W, strain WHI5, hits give low values 0.984 | S. cerevisiae deletion strains, locus YOR106W, strain vam3, hits give low values 0.977 | S. cerevisiae deletion strains, locus YOR136W, strain idh2, hits give low values 0.983 | S. cerevisiae deletion strains, locus YOR144C, strain elg1, hits give low values 0.996 | S. cerevisiae deletion strains, locus YOR184W, strain ser1, hits give low values 0.992 | S. cerevisiae deletion strains, locus YOR231W, strain MKK1, hits give low values 1 | S. cerevisiae deletion strains, locus YOR265W, strain rbl2, hits give low values 0.969 | S. cerevisiae deletion strains, locus YOR270C, strain vph1, hits give low values 0.902 | S. cerevisiae deletion strains, locus YOR290C, strain snf2, hits give low values 0.939 | S. cerevisiae deletion strains, locus YOR316C, strain cot1, hits give low values 0.99 | S. cerevisiae deletion strains, locus YPL051W, strain arl3, hits give low values 0.982 | S. cerevisiae deletion strains, locus YPL078C, strain atp4, hits give low values 0.975 | S. cerevisiae deletion strains, locus YPL106C, strain sse1, hits give low values 0.971 | S. cerevisiae deletion strains, locus YPL240C, strain hsp82, hits give low values 0.984 | S. cerevisiae deletion strains, locus YPL241C, strain CIN2, hits give low values 0.997 | S. cerevisiae deletion strains, locus YPL256C, strain CLN2, hits give low values 1.01 | S. cerevisiae deletion strains, locus YPR119W, strain clb2, hits give low values 0.99 | S. cerevisiae deletion strains, locus YPR141C, strain kar3, hits give low values 0.984 | S. cerevisiae deletion strains, locus YPR163C, strain tif3, hits give low values 0.991 | S. cerevisiae deletion strains, locus YPR167C, strain met16, hits give low values 1 | S. cerevisiae deletion strains, strain wtn01, hits give low values 1.03 | S. cerevisiae strains, strain wild type, hits give low values 0.979
